# Results published in publication PMC7862700, “An all-to-all approach to the identification of sequence-specific readers for epigenetic DNA modifications on cytosine”.
# Assays:
# Experiment in all cases: DAPPL (digital affinity profiling via proximity ligation, sequencing); 10 mM Tris-HCl pH 7.5, 50 mM NaCl, 1 mM DTT, 4% glycerol, room temperature, 30 min; GST-TFs on glutathione beads, 16-mer random dsDNA library, 0.1% formaldehyde crosslink after washing; high values mean tight binding
# FLI1 = target: T1, FLI1 (Homo sapiens, UniProt Q01543 1-452); conditions: protein: recombinant; tags: N-terminal GST; dsDNA, one strand shown
# T1 sequence: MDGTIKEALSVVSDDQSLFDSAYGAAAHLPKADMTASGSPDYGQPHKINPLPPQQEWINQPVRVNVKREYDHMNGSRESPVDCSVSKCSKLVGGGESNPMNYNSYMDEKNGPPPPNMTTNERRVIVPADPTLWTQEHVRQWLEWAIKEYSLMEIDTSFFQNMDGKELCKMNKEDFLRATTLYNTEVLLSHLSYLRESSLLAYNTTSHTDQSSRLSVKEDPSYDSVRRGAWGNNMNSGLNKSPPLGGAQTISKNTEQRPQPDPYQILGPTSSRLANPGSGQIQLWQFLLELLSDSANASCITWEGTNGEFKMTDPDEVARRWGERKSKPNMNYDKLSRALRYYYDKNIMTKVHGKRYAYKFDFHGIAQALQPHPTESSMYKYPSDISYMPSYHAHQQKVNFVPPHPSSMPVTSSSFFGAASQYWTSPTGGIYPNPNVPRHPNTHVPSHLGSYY
# Outline: (§1)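 After expression in yeast as GST fusions, human transcription factors were bound to glutathione beads, DNA-barcoded and mixed with a tag-only sample. The pools were incubated with 200 nmole of a 16-mer random double-stranded DNA library in Tris/NaCl/DTT/glycerol buffer (30 min, room temperature), washed and crosslinked with 0.1% formaldehyde. Proximity ligation with BsaI/T4 ligase ran for 1 h at 37 °C, before PCR amplification and sequencing on an Illumina NextSeq500. Binding signal is a hexamer's read frequency for a factor divided by its frequency for the tag-only sample.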
# ELK1 = target: T2, ELK1 (Homo sapiens, UniProt P19419 1-428); conditions: protein: recombinant; tags: N-terminal GST; dsDNA, one strand shown
# T2 sequence: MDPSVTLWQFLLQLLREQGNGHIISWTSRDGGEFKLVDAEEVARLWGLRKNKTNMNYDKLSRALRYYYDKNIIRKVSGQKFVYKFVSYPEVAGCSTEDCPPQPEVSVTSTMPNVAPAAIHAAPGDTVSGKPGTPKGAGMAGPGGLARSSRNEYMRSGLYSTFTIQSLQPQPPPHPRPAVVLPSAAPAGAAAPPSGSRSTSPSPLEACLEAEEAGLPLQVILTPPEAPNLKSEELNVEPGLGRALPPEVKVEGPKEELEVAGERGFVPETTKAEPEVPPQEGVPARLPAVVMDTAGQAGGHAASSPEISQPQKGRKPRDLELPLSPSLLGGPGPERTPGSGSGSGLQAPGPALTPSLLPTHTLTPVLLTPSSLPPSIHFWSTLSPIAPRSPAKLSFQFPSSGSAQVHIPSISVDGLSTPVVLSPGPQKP
# Outline: as §1
# GABPA = target: T3, GABPA (Homo sapiens, UniProt Q06546 1-454); conditions: protein: recombinant; tags: N-terminal GST; dsDNA, one strand shown
# T3 sequence: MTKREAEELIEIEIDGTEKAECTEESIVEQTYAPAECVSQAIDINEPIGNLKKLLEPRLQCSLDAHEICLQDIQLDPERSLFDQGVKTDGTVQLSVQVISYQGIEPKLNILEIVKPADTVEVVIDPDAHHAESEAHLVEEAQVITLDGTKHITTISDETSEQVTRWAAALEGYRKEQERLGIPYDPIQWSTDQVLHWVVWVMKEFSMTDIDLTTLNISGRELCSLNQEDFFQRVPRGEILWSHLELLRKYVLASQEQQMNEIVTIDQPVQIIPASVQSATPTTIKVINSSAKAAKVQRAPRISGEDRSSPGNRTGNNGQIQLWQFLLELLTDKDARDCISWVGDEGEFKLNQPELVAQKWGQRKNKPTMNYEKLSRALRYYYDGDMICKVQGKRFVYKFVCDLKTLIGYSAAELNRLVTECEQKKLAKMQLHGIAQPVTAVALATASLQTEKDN
# Outline: as §1
# ERG = target: T4, ERG (Homo sapiens, UniProt P11308 1-479); conditions: protein: recombinant; tags: N-terminal GST; dsDNA, one strand shown
# T4 sequence: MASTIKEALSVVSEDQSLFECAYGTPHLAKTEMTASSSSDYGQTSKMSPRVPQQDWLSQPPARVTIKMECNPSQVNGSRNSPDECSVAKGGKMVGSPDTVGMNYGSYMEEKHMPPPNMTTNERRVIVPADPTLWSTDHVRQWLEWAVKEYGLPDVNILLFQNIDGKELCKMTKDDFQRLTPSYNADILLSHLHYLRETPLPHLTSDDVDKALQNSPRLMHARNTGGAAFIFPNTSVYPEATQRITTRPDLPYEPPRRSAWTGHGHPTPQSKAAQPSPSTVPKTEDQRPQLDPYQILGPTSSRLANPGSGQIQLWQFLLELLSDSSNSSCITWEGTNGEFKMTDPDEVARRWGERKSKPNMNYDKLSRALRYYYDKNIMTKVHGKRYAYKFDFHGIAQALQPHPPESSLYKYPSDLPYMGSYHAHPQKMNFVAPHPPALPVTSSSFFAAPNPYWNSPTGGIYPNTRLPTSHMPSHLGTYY
# Outline: as §1
# ELF1 = ELF1 (Homo sapiens, UniProt P32519 1-619); conditions: protein: recombinant; tags: N-terminal GST; dsDNA, one strand shown
# Outline: as §1
# EHF = target: T5, EHF (Homo sapiens, UniProt Q9NZC4 1-300); conditions: protein: recombinant; tags: N-terminal GST; dsDNA, one strand shown
# T5 sequence: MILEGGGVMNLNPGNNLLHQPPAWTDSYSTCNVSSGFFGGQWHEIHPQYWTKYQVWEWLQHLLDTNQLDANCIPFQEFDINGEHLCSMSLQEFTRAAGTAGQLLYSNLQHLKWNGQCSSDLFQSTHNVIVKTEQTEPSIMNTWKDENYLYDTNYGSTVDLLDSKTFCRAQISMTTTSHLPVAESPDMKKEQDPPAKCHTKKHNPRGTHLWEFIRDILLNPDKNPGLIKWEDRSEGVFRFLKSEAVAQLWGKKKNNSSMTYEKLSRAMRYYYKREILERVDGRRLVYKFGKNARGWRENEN
# Outline: as §1
# SPI1 = SPI1 (Homo sapiens, UniProt P17947 1-270); conditions: protein: recombinant; tags: N-terminal GST; dsDNA, one strand shown
# Outline: as §1
# SPIB = SPIB (Homo sapiens, UniProt Q01892 1-262); conditions: protein: recombinant; tags: N-terminal GST; dsDNA, one strand shown
# Outline: as §1
# ELK3 = target: T6, ELK3 (Homo sapiens, UniProt P41970 1-407); conditions: protein: recombinant; tags: N-terminal GST; dsDNA, one strand shown
# T6 sequence: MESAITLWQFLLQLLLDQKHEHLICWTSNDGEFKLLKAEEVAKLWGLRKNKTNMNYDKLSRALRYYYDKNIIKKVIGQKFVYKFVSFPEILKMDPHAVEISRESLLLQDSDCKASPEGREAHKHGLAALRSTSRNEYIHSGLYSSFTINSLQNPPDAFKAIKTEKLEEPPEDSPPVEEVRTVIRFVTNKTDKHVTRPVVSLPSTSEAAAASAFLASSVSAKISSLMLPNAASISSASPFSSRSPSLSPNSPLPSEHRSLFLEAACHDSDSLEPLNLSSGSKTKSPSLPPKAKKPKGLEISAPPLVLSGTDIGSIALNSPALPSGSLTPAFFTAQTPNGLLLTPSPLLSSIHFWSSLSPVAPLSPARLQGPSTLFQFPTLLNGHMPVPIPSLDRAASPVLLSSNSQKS
# Outline: as §1
# FEV = target: T7, FEV (Homo sapiens, UniProt Q99581 1-238); conditions: protein: recombinant; tags: N-terminal GST; dsDNA, one strand shown
# T7 sequence: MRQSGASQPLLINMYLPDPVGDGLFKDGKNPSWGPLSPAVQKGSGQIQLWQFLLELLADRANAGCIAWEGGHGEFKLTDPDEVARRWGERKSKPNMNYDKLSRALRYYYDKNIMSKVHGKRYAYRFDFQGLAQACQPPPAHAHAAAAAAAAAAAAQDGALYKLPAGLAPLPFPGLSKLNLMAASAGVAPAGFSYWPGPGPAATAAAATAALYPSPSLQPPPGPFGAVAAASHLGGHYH
# Outline: as §1
# ETV5 = ETV5 (Homo sapiens, UniProt P41161 1-510); conditions: protein: recombinant; tags: N-terminal GST; dsDNA, one strand shown
# Outline: as §1
# HSF1 = HSF1 (Homo sapiens, UniProt Q00613 1-529); conditions: protein: recombinant; tags: N-terminal GST; chain copies: 3; dsDNA, one strand shown
# Outline: as §1
# SPIC = target: T8, SPIC (Homo sapiens, UniProt Q8N5J4 1-248); conditions: protein: recombinant; tags: N-terminal GST; dsDNA, one strand shown
# T8 sequence: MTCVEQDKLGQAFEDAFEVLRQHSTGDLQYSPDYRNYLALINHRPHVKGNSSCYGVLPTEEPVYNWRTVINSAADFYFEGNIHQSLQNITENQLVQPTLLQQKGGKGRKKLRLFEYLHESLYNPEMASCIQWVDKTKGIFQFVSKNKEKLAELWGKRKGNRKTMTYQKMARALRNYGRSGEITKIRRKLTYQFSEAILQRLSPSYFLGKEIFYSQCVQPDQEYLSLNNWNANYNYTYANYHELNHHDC
# Outline: as §1
# ELF4 = ELF4 (Homo sapiens, UniProt Q99607 1-663); conditions: protein: recombinant; tags: N-terminal GST; dsDNA, one strand shown
# Outline: as §1
# ELK4 = target: T9, ELK4 (Homo sapiens, UniProt P28324-2 1-405); conditions: protein: recombinant; tags: N-terminal GST; dsDNA, one strand shown
# T9 sequence: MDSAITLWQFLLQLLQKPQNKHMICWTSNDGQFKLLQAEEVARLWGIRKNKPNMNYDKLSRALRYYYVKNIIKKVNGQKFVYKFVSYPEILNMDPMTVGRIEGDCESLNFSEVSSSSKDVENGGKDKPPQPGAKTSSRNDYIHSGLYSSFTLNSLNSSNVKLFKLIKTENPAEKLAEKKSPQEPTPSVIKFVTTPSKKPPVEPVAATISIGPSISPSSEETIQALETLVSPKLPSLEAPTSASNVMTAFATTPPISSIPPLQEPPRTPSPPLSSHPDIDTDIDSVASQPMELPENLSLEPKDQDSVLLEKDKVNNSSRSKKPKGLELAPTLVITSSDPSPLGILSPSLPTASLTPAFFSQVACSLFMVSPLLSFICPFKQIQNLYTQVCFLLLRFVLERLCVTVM
# Outline: as §1
# ETV2 = target: T10, ETV2 (Homo sapiens, UniProt O00321 1-342); conditions: protein: recombinant; tags: N-terminal GST; dsDNA, one strand shown
# T10 sequence: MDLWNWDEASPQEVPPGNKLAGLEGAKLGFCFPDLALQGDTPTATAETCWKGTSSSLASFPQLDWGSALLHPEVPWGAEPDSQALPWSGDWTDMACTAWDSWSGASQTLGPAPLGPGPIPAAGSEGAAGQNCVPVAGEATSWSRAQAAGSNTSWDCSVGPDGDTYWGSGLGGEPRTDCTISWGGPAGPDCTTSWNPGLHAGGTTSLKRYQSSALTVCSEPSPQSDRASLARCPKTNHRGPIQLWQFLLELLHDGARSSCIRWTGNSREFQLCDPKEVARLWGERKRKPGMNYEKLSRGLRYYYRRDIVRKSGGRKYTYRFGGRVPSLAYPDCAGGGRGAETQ
# Outline: as §1
# ELF3 = target: T11, ELF3 (Homo sapiens, UniProt P78545 1-371); conditions: protein: recombinant; tags: N-terminal GST; dsDNA, one strand shown
# T11 sequence: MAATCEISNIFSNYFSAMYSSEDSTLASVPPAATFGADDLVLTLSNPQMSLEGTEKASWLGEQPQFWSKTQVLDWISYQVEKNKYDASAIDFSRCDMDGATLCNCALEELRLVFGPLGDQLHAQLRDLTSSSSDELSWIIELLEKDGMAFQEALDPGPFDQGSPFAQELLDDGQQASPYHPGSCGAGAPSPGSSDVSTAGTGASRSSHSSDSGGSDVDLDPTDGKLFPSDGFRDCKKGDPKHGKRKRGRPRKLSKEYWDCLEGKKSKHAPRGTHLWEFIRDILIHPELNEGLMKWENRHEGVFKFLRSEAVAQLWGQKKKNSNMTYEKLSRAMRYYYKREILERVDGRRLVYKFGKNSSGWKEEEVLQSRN
# Outline: as §1
# CRX = CRX (Homo sapiens, UniProt O43186 1-299); conditions: protein: recombinant; tags: N-terminal GST; dsDNA, one strand shown
# Outline: as §1
# ETV1 = ETV1 (Homo sapiens, UniProt P50549 1-477); conditions: protein: recombinant; tags: N-terminal GST; dsDNA, one strand shown
# Outline: as §1
# Sequence of ELF1 (P32519 whole entry): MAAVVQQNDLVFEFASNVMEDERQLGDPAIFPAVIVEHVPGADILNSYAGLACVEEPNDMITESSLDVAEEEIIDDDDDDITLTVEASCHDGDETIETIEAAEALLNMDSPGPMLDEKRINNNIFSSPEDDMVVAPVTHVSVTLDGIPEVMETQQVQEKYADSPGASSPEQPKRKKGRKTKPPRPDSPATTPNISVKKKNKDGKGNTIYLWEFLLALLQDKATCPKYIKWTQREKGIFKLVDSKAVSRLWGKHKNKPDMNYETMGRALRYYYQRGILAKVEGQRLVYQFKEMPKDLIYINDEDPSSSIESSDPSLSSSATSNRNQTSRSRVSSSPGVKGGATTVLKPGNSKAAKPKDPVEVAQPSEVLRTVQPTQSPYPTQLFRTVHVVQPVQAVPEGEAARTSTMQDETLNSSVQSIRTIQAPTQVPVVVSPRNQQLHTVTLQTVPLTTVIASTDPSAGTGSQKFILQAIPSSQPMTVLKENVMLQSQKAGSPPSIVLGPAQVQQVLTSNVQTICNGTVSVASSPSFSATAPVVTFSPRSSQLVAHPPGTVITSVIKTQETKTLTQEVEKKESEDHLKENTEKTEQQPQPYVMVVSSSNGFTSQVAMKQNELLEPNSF
# Sequence of ETV5 (P41161 whole entry): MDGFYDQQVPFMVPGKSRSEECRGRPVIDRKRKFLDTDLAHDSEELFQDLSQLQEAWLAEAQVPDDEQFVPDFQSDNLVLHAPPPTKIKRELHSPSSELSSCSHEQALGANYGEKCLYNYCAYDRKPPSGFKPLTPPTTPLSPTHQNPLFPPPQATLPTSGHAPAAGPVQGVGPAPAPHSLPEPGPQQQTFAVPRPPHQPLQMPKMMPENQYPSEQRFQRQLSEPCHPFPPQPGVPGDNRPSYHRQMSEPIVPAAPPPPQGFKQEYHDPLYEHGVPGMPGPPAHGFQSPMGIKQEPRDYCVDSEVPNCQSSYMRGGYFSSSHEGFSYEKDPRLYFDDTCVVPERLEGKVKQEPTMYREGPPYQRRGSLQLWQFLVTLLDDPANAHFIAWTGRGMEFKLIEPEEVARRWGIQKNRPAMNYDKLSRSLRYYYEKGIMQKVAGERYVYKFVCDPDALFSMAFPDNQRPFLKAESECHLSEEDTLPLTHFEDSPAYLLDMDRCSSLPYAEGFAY
# Sequence of ETV1 (P50549 whole entry): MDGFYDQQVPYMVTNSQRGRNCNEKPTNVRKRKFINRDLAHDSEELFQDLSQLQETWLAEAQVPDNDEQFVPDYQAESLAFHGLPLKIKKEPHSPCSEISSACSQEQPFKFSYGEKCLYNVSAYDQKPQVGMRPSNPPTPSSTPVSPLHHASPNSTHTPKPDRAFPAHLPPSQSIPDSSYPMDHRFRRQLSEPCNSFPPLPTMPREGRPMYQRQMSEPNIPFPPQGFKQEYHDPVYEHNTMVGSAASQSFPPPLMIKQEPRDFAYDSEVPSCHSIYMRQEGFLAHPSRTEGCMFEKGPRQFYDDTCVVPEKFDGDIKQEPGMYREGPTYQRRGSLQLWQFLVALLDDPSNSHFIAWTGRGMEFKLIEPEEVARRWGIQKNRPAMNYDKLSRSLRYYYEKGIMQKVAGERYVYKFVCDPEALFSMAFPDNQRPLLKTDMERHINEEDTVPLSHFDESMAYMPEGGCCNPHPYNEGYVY
# Sequence of SPIB (Q01892 whole entry): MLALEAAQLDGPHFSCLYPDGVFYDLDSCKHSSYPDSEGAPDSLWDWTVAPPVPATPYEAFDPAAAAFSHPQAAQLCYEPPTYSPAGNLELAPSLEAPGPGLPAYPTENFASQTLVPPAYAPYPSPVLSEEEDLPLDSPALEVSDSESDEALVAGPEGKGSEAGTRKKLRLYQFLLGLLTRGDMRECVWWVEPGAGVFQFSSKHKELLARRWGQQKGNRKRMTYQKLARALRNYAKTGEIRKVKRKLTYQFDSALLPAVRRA
# Sequence of ELF4 (Q99607 whole entry): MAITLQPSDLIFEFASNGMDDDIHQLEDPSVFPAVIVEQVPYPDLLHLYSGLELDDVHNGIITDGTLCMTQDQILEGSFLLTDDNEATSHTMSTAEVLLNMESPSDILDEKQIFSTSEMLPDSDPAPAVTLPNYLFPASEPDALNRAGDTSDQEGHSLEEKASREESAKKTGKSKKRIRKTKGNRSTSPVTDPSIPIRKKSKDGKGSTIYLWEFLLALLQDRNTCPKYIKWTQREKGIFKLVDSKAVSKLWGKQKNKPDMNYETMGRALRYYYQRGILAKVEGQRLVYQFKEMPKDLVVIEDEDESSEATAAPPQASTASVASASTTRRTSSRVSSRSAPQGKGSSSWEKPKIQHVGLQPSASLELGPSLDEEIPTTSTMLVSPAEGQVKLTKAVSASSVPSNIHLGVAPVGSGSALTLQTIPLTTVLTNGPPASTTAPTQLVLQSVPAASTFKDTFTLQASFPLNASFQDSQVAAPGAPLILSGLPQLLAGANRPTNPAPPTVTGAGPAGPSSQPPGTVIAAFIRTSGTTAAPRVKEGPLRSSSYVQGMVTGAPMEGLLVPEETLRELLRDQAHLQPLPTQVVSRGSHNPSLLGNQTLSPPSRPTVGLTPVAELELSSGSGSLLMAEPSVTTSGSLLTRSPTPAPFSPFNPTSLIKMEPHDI
# Sequence of CRX (O43186 whole entry): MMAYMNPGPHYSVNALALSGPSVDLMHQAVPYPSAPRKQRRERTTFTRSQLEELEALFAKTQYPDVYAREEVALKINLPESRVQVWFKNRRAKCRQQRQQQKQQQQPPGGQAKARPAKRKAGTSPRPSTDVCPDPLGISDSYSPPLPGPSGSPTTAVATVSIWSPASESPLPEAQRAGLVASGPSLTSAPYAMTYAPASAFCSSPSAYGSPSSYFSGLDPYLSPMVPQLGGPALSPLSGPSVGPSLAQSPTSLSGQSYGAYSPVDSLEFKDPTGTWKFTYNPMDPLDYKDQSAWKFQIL
# Sequence of HSF1 (Q00613 whole entry): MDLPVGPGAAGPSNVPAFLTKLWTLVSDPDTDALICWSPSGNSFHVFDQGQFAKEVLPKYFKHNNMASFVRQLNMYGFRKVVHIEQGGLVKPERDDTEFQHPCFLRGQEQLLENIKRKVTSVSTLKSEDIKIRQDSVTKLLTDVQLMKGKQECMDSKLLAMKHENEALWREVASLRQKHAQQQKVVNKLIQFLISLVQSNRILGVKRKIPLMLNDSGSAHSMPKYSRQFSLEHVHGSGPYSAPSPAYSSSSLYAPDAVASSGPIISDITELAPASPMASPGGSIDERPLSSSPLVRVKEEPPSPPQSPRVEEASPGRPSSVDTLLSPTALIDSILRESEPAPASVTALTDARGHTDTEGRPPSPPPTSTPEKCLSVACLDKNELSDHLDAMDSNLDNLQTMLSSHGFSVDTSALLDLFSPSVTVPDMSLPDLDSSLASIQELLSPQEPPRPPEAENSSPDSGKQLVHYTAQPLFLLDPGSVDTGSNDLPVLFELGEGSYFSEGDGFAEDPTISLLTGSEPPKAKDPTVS
sequence,measurement,setting,value
TACATC,binding signal,FLI1,"1.63 fold enrichment (6-mer frequency, TF over GST control)"
same,binding signal,ELK1,"1.67 fold enrichment (6-mer frequency, TF over GST control)"
same,binding signal,GABPA,"1.51 fold enrichment (6-mer frequency, TF over GST control)"
same,binding signal,ERG,"1.65 fold enrichment (6-mer frequency, TF over GST control)"
same,binding signal,ELF1,"1.53 fold enrichment (6-mer frequency, TF over GST control)"
same,binding signal,EHF,"1.6 fold enrichment (6-mer frequency, TF over GST control)"
same,binding signal,SPI1,"1.57 fold enrichment (6-mer frequency, TF over GST control)"
same,binding signal,SPIB,"1.65 fold enrichment (6-mer frequency, TF over GST control)"
same,binding signal,ELK3,"1.74 fold enrichment (6-mer frequency, TF over GST control)"
same,binding signal,FEV,"1.77 fold enrichment (6-mer frequency, TF over GST control)"
same,binding signal,ETV5,"1.63 fold enrichment (6-mer frequency, TF over GST control)"
same,binding signal,HSF1,"1.09 fold enrichment (6-mer frequency, TF over GST control)"
same,binding signal,SPIC,"1.61 fold enrichment (6-mer frequency, TF over GST control)"
same,binding signal,ELF4,"1.56 fold enrichment (6-mer frequency, TF over GST control)"
same,binding signal,ELK4,"1.53 fold enrichment (6-mer frequency, TF over GST control)"
same,binding signal,ETV2,"1.65 fold enrichment (6-mer frequency, TF over GST control)"
same,binding signal,ELF3,"1.48 fold enrichment (6-mer frequency, TF over GST control)"
same,binding signal,CRX,"1.17 fold enrichment (6-mer frequency, TF over GST control)"
same,binding signal,ETV1,"1.64 fold enrichment (6-mer frequency, TF over GST control)"
